Inconclusive results are not listed. The source made the active and inactive calls. Unless noted, calls follow the shape of the dose curve; as a rule, active = well fitted curve in the direction sought with a large enough effect; inconclusive = small, poorly fitted or top-dose-only effect, or another doubt; inactive = no such curve, though single readings can be large; an effect the other way counts as inactive or inconclusive.
Tests used:
[1] = biological target: Vitamin D3 receptor (Homo sapiens) (UniProt P11473); test: qHTS assay for small molecule antagonists of vitamin D receptor signaling (AID 588541; calls by dose curve;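 also: receptor activated by calcitriol during compound treatment; series mostly up to about 77 µM; % is scaled to controls: 0 for no effect and ±100 for the full control effect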)
Vitamin D3 receptor (Homo sapiens), sequence (P11473 whole entry, looked up): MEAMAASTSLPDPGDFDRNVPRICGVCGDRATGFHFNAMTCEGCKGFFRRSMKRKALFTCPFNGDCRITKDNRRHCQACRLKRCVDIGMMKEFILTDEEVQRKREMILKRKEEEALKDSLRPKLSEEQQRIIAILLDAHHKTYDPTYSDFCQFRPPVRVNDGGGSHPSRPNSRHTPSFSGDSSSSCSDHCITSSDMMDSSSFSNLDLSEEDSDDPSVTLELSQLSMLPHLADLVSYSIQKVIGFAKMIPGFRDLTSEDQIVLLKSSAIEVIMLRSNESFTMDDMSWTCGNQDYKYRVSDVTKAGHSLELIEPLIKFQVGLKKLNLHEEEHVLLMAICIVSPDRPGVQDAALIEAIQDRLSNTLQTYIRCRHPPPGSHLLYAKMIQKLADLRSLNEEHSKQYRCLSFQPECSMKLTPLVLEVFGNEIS
Outline: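 Antagonist-mode beta-lactamase reporter assay: HEK293T VDR-UAS-bla cells were exposed to titrated compound alongside 1-alpha,25-dihydroxyvitamin D3 at 3 nM final for 16 h. Values were normalized to the 50 nM agonist control and DMSO basal, with IC50 and efficacy from Hill equation fits.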

[2] = biological target: Vitamin D3 receptor (Homo sapiens) (UniProt P11473); test: qHTS assay for small molecule agonists of vitamin D receptor signaling (AID 588543; calls by dose curve;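 also: 0% = DMSO basal and 100% = reference agonist control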)
Outline: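 Measured: β-lactamase reporter activity (CCF4, 405 nm excitation, 460/530 nm emission) in HEK293T VDR-UAS-bla cells after 16 h compound exposure at 37 °C. Normalization against 50 nM 1α,25-dihydroxyvitamin D3 and DMSO; Hill-fit EC50.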

[3] = biological target: Thyroid hormone receptor beta (Homo sapiens) (UniProt P10828); test: qHTS assay for small molecule antagonists of thyroid hormone receptor beta signaling (AID 588547; active = well fitted inhibition curve with a large enough effect in the signal ratio, with a control signal flat, not every such curve was filed as active; the % refers to the signal ratio;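 also: cells stimulated with 0.4 nM T3 agonist during compound exposure; series mostly up to about 77 µM; % is scaled to controls: 0 for no effect and ±100 for the full control effect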); settings: TR-UAS-bla HEK293, beta-lactamase ratio, antagonist mode, 18 h
Thyroid hormone receptor beta (Homo sapiens), sequence (P10828 whole entry, looked up): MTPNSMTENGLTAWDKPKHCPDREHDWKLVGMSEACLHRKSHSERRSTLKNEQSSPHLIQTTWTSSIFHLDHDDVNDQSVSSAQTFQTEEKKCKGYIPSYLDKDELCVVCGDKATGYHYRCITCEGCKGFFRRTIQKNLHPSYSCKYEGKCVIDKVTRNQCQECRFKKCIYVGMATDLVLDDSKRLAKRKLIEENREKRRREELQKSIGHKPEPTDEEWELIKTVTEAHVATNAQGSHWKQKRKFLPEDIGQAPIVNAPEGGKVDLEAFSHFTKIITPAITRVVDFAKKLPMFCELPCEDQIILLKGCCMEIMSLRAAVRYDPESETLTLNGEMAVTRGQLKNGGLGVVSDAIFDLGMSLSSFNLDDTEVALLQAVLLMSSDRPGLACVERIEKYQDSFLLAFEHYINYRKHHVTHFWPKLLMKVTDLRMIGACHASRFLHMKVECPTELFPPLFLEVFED
Outline: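 Inhibition of T3-driven (0.4nM final) beta-lactamase reporter activity was measured over 0.59 nM to 92 uM compound after 18 h at 37 C. The cells were GripTite HEK293 TR-UAS-bla in charcoal/dextran-stripped serum, with CCF4 ratio read-out and IC50 from Hill fits.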

[4] = biological target: Nuclear receptor subfamily 1 group I member 2 (Rattus norvegicus) (UniProt Q9R1A7); test: qHTS assay for small molecule activators of the rat pregnane X receptor (rPXR) signaling pathway (AID 651751; call rule not given here; also: 0% is about no effect); settings: rPXR reporter cells, luciferase (One-Glo), 24 h
Nuclear receptor subfamily 1 group I member 2 (Rattus norvegicus), sequence (Q9R1A7 whole entry, looked up): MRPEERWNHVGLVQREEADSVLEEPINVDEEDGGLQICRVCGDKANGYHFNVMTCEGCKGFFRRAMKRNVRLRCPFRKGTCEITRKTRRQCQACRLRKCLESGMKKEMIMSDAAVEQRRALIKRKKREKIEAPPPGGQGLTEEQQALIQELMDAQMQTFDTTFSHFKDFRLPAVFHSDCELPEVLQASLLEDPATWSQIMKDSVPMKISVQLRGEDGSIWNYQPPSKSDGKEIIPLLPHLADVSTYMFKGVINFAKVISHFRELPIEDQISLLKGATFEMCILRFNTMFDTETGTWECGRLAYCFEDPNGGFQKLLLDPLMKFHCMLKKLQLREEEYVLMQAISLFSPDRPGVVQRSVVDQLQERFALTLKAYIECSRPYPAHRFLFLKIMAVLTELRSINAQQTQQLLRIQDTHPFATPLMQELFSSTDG

[5] = qHTS assay for small molecule activators of the human pregnane X receptor (PXR) signaling pathway (AID 720659; call rule not given here; also: 0% is about no effect)
[6] = biological target: Endonuclease 4 (Escherichia coli (strain K12)) (UniProt P0A6C1); test: Counterscreen for APE1 Inhibitors: qHTS Validation Assay for Inhibitors of Endonuclease IV (AID 1708); also: % is scaled to controls: 0 for no effect and ±100 for the full control effect
Outline: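 Incision of a double-stranded 50 nM TAMRA/BHQ-2 abasic substrate was followed kinetically (525/598 nm, reads every 60 s) after 15 min enzyme–compound preincubation with 2 nM EndoIV in pH 7.5 Tris buffer with MgCl2, DTT and Tween-20; concentration-response format.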

[7] = Quantitative high throughput screen for delayed death inhibitors of the malarial parasite plastid, 96 hour incubation (AID 488745); also: series mostly up to about 29 µM; % is scaled to controls: 0 for no effect and ±100 for the full control effect; nearly all actives have a fitted effect of over 70% in size
Outline: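 Decreased firefly luciferase luminescence indicates inhibited growth of reporter-integrated P. falciparum after two generations (96 h, 37 C, 5% CO2). Infected erythrocytes at 0.1% parasitemia, 2% hematocrit, in Albumax-supplemented RPMI 1640.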

[8] = Quantitative high throughput screen for delayed death inhibitors of the malarial parasite plastid, 48 hour incubation (AID 488752); also: % is scaled to controls: 0 for no effect and ±100 for the full control effect; nearly all actives have a fitted effect of over 65% in size
Outline: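 One-generation (48 h) growth assay: a decrease in luciferase signal from an integrated reporter in P. falciparum-infected red cells (0.1% parasitemia, 2% hematocrit) after compound exposure at 37 C indicates parasite inhibition.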

CC(C)=CCC/C(C)=C/CC/C(C)=C/CO
inactive: Potency [1] | outcome [2] | activity change % (negative = inhibition) [3] 1.19% | max response [4] -1.6% | outcome [5]

COc1ccc2c(c1)c(CC(=O)N1CCOCC1)c(C)n2C(=O)c1ccc(Cl)cc1
inactive: Potency [6] | Potency [7] | Potency [8]
